Measured values as given in PubChem BioAssay (NCATS).
“And” between values parts separate entries of the source, which are not always exact repeats. Equal values may be shown once. Records with an inconclusive call do not appear. Unmarked numbers belong to inactive results. Calls come from the whole dose curve; as a rule, active = well fitted activation curve with a large enough effect; inconclusive = small, poorly fitted or top-dose-only effect; inactive = no such curve, though single readings can be large or run the other way.

target: Cellular tumor antigen p53 (Homo sapiens) (UniProt P04637); assay: Primary qHTS for small molecule compounds that upregulate eGFP-tagged delta133p53alpha (in N-terminal) cells. (AID 2060322); conditions: NCI-H358 eGFP-delta133p53alpha fluorescence, 24 h; activation: hits give high values;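 note: cells pre-induced with doxycycline then dosed without doxycycline; series mostly up to about 56 µM; 0% = DMSO vehicle and 100% = reference activator; nearly all actives have a fitted effect of over 75% in size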
Sequence (P04637 whole entry, looked up): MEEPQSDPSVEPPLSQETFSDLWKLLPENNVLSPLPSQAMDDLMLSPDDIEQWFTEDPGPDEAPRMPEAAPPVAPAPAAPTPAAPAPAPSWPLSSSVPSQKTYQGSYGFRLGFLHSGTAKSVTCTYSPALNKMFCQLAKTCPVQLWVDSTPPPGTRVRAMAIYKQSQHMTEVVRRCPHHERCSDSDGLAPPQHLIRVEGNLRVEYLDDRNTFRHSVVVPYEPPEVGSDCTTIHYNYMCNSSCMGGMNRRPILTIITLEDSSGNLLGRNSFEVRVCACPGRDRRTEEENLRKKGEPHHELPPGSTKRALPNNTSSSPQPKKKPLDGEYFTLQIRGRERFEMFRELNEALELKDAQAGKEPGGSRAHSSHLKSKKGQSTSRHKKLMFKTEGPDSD
Description: Assay Development and Screening Technology
National Center for Advancing Translational Sciences (NCATS),
National Institute of Health (NIH), Rockville, Maryland
Cellular senescence (CS) is one of the hallmarks of aging and age-related diseases. Senescent cells are characterized by an irreversible growth arrest, an increase in senescence-associated beta-galactosidase (SA-beta-gal) activity and p16INK4a expression, an activation of the DNA damage response pathways, and the emergence of a senescence-associated secretory phenotype (SASP).
Delta133p53alpha, a human/primate-specific p53 protein isoform, delays or inhibits the induction of CS and SASP in various types of human cells, including progeria-derived fibroblasts, primary normal astrocytes, and CD8+ T lymphocytes. Induction of delta133p53alpha with small molecule compounds may provide therapeutic opportunities for inhibition of senescence/SASP-associated pathologies in progeria syndromes, astrocyte-mediated neuroprotection in neurodegenerative diseases, and possibly prevention and treatment of a wider range of senescence- and aging-associated diseases.
Here we report the development and validation of a cell-based quantitative high throughput screening (qHTS) assay in 1,536-well format. This qHTS assay uses the NCI-H358 cell line with doxycycline-inducible expression of enhanced green fluorescent protein (eGFP)-tagged delta133p53alpha, which allows efficient and highly quantitative measurement of the protein levels.
PROTOCOL TABLE (as described by Inglese J, Shamu CE and Guy RK. 2007)
SEQUENCE No. (e.g., 1, 2, 3, etc.); […] (e.g., Cells, Incubation, Reagent, etc.); VALUE; DESCRIPTION.
1; Cells; 4uL; 800 doxycycline treated cells / well in doxycycline-free media, 1536-well black, clear-bottom low base Aurora microplates.
2; Compounds; 23 nL; Kalypsis pin tool (Wako) equipped with 1536-well pin heads, 5-azacytidine positive control.
3; Incubation; 24 hr; 37C, 5% CO2; 95% relative humidity.
4; Aspiration; 1x; BioTek EL406 washer dispenser (Agilent).
5; Fixing; 3.5% paraformaldehyde, BioTek EL406 washer dispenser (Agilent).
6; Washing; 1x PBS; BioTek EL406 washer dispenser (Agilent).
7; Nuclei staining; 1:1000 dilution of Hoechst 33342 (Thermofisher), BioTek EL406 washer dispenser (Agilent).
8; Incubation; 20 min; in the dark at room temperature.
9; Washing; 2x, 1x PBS (ThermoFisher), BioTek EL406 washer dispenser (Agilent).
10; Reagent; 10 uL; 1x PBS per well, sealed with clear adhesive tape.
NOTES (numbers refer to sequence numbers above).
1. NCI-H358 cells expressing eGFP-tagged delta133p53alpha were grown in T75 culture flasks and treated with doxycycline for 24h, at 10 ng/ml for eGFP-D133p53a cells (N-terminal cell) and 100 ng/ml for D133p53a-eGFP cells (C-terminal cells). Cells were trypsinized, counted using a Counted 3 Automated Cell Counter (Thermo Fisher), and diluted to a concentration of 200,000 cells/ml. A Multidrop Combi Reagent Dispenser (ThermoFisher) was used to dispense 800 cells/well in […] of doxycycline-free media, into 1536-well black/clear bottom low base plates (AuroraMicroplates).
2. After plating cells, 23 nl of compound library, DMSO vehicle control or positive control (5-azacytidine) were transferred by Pin Tool (Wako). The plate map layout was the same for each plate: (column 1) non-doxycycline treated cells + DMSO vehicle control; (column 2) doxycycline treated cells + DMSO vehicle control baseline; (column 3) doxycycline treated cells + positive control 57.5 uM final concentration 5-azacytidine; (column 4) doxycycline treated cells + serial dilution of 5-azacytidine, 16-point 1:2 titration spanning 1.8 nM to […] final concentration; (columns 5-48) doxycycline treated cells + titration of library compounds.
3. Cells were incubated at 37 °C, 5 % CO2, 95% RH with breathable metal lid for 24h.
4-10. […] After two washes, 10 ul of 1X PBS (Thermo Fisher) was dispensed to each well. Clear adhesive plate seals (VWR) were applied and plates stored at 4 °C.
11. […]

Compound | activation
Cc1cc(NC(=O)NCCN2CCC(O)(Cc3ccccc3)CC2)c2ccccc2n1 | 3.34%
COc1cnc(-n2cnc(C)n2)c2[nH]cc(C(=O)C(=O)N3CCN(C(=O)c4ccccc4)CC3)c12 | 3.34%
C[N+](C)(C)CCOC(=O)CCC(=O)OCC[N+](C)(C)C | -8.47%
C=C1C2(C)CC3C4(C)OC(C5OC56C4=CC(=O)OC6(C)C)C3(C)C13C(=O)OC(C)C3(O)C2=O (stereo not given) | -9.92%
OC(CCN1CCCCC1)(c1ccccc1)C1CC2C=CC1C2 (stereo not given) | -27.6% and 6.19% and -26.9%
CC(=O)O[C@H]1C[C@@H]2CC[C@@H]3[C@H](CC[C@@]4(C)[C@H]3C[C@H]([N+]3(C)CCCCC3)[C@@H]4OC(C)=O)[C@@]2(C)C[C@@H]1[N+]1(C)CCCCC1 | -16.6%
COc1ccc([C@H]2Cc3cccc(O)c3C(=O)O2)cc1 | 3.05%
Cc1cc(-c2ncc(-c3cccnc3)cc2/C=C/c2ccccc2)cnc1-c1cccnc1 | 15.7%
CC1=CC(=O)CC(C)(C)C1CCC(C)O[C@@H]1O[C@H](CO[C@@H]2OC[C@@H](O)[C@H](O)[C@H]2O)[C@@H](O)[C@H](O)[C@H]1O (stereo not given in full) | -10.7%
CC(C)(N)c1ncc(-c2ccc(OC(F)(F)F)cc2)[nH]1 | -2.86%
CC1=C(C(=O)O)N2C(=O)[C@@H](NC(=O)[C@H](N)c3ccc(O)cc3)[C@H]2SC1 | 0%
CC(C)(Cc1ccccc1)NCC(O)c1ccc(O)c(NS(C)(=O)=O)c1 (stereo not given) | -0.955%
Cc1c(O)cccc1C(=O)N[C@@H](CSc1ccccc1)[C@H](O)CN1C[C@H]2CCCC[C@@H]2C[C@@H]1C(=O)NC(C)(C)C | -23%
COc1cc(F)c(C(C)C)cc1-c1ccc(C(F)(F)F)cc1CN1C(=O)OC(c2cc(C(F)(F)F)cc(C(F)(F)F)c2)C1C (stereo not given) | -6.68%
C=CC(=O)N1CCN(C(=O)c2cc(-c3cc(Cl)ccc3Cl)c(Cl)cc2OC)CC1 | -7.64%
Cc1[nH]nc(C(F)(F)F)c1Cc1sc2c(c1C(=O)N1C[C@](C)(O)CO1)c(=O)n(C)c(=O)n2C(C)C | -10.3%
C[C@]12CCC(=O)C=C1[C@@H]1C[C@@H]1[C@H]1[C@@H]3[C@@H]4C[C@@H]4[C@@]4(CCC(=O)O4)[C@@]3(C)CC[C@@H]12 | -15.3%
COC(=O)C1C(c2ccc(O)cc2)C(C(=O)O)C1c1ccc(O)cc1 (stereo not given) | -18.3%
Brc1c(NC2=NCCN2)ccc2nccnc12 | -0.565% and -20%
CC(=O)OC(CSC1CCC(=O)OC(C)CCC(=O)C1)C(=O)O (stereo not given) | -6.87%

Compound | activation
C=CC(C)(O)CCC1C(C)(O)CCC2C(C)(C)CCCC21C (stereo not given) | 9.82%
NC1=NC2(c3cc(NC(=O)c4ccc(F)cn4)ccc3F)COCC2CS1 (stereo not given) | -6.68%
C[C@]1(O)CC[C@@H]2C(C(=O)O)=CO[C@@H](O[C@@H]3O[C@H](CO)[C@@H](O)[C@H](O)[C@H]3O)[C@@H]21 | -11.5%
CC1(C)COC(=O)[C@@H]1O[C@@H]1O[C@H](CO)[C@@H](O)[C@H](O)[C@H]1O | -11.6%
C[C@@]1(C(=O)Nc2ccc(F)nc2)CCCN1c1nc(Nc2cc(C3CC3)[nH]n2)c2cccn2n1 | 19.3%
CN1CCc2nc(C(=O)N[C@@H]3C[C@@H](C(=O)N(C)C)CC[C@@H]3NC(=O)C(=O)Nc3ccc(Cl)cn3)sc2C1 | 1.91%
CCOc1ccc(NC(=O)CC(C)O)cc1 (stereo not given) | -0.837%
COc1cc(CCCO)ccc1O[C@@H]1O[C@H](CO)[C@@H](O)[C@H](O)[C@H]1O | -16.1%
COc1ccc(C(C)=O)c(O)c1 | 14.5%
Cc1cc(C(=O)N2Cc3cnn(C)c3Nc3ccccc32)ccc1CNC(=O)N1CCC[C@H]1C(=S)N1CCCN(C)CC1 | -0.893%
C[C@@H]1O[C@@H](OC[C@H]2O[C@@H](OCC3CCC4CC3C4(C)C)[C@H](O)[C@@H](O)[C@@H]2O)[C@H](O)[C@H](O)[C@H]1O (stereo not given in full) | 16.1%
NC(=O)c1cn(Cc2c(F)cccc2F)nn1 | -12.6% and -6.02%
O=C(OCC1=C[C@@H](O)[C@@H]2C=CO[C@@H](O[C@@H]3O[C@H](CO)[C@@H](O)[C@H](O)[C@H]3O)[C@H]12)c1ccc(O)cc1 | 3.57%
Clc1ccc(CN[C@H]2CCN(c3ncc(Br)cn3)C2)c(Cl)c1 | 3.57%
CNC(=O)[C@H]1O[C@@H](n2cnc3c(NCc4ccc(N)c(I)c4)ncnc32)[C@H](O)[C@@H]1O | 4.33%
N#Cc1cc(CN2CCC(Nc3ncnc4sc(Cl)cc34)CC2)ccc1F | 5%
C=CC(C)(O)CO[C@@H]1O[C@H](CO)[C@@H](O)[C@H](O)[C@H]1O (stereo not given in full) | -16%
CC1OC(OC2CCC3(C)C(CCC4(C)C3C=CC35OCC6(CCC(C)(C)CC63)CCC45C)C2(C)CO)C(OC2OC(CO)C(O)C(O)C2O)C(O)C1OC1OC(CO)C(O)C(O)C1O (stereo not given) | 14.3%
O=C(Nc1c(-c2cccs2)nc2ccccn12)c1ccc(Cl)cc1 | -8.59%
CCCC(=O)O[C@]1(C(=O)CCl)[C@@H](C)C[C@H]2[C@@H]3CCC4=CC(=O)C=C[C@]4(C)[C@@]3(F)C(=O)C[C@@]21C | -8.37%
